High-throughput results: PubChem, several laboratories
TLR4-MyD88 BLA: inhibitors of TLR4-MyD88 association in cells, primary screen, cell-based, HeLa CL3-4, BLA complementation, FRET ratio | inhibition, % at 8.4 µM | 200,000 compounds, 0.18% hits | Toll-like receptor 4 (Homo sapiens) + Myeloid differentiation primary response protein … | HeLa CL3-4 TLR4/MyD88 BLA complementation; in the data active = inhibition above about 25%;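 note: 0% = vehicle and 100% = reference inhibitor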
TLR9-MyD88 block: inhibitors of TLR9-MyD88 association in cells, primary screen, cell-based, CHO, BLA complementation, fluorescence | CCF4 FRET ratio | 340,000 compounds, 0.21% hits | AID 504734, 2011 | inhibition, % at 4.98 µM;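 active = inhibition above the mean over all tested compounds plus 3 SD, cut at about 21% in these data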;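 note: 0% = DMSO only wells and 100% = clavulanate BLA inhibitor control wells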
ABCB6 inh MLPCN: ABCB6 transporter inhibitors, primary screen, K562-ABCB6 cells, flow cytometry, MLPCN library; ATP-binding cassette sub-family B member 6 (Homo sapiens), Q9NP58; K562-ABCB6 porphyrin accumulation, 1 h; hits give low values; fluorescence ratio to DMSO, % at 10 µM; 360,000 compounds, 0.19% hits;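 active = fluorescence ratio to DMSO below 75%, the collection mean minus 3 SD; inconclusive = too few cells collected in the well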;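 note: signal is porphyrin accumulated inside mitochondria; 100% equals median channel fluorescence of DMSO control wells; lower ratio means ABCB6 inhibition with less porphyrin fluorescence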
Target sequence (Q9NP58 whole entry, looked up): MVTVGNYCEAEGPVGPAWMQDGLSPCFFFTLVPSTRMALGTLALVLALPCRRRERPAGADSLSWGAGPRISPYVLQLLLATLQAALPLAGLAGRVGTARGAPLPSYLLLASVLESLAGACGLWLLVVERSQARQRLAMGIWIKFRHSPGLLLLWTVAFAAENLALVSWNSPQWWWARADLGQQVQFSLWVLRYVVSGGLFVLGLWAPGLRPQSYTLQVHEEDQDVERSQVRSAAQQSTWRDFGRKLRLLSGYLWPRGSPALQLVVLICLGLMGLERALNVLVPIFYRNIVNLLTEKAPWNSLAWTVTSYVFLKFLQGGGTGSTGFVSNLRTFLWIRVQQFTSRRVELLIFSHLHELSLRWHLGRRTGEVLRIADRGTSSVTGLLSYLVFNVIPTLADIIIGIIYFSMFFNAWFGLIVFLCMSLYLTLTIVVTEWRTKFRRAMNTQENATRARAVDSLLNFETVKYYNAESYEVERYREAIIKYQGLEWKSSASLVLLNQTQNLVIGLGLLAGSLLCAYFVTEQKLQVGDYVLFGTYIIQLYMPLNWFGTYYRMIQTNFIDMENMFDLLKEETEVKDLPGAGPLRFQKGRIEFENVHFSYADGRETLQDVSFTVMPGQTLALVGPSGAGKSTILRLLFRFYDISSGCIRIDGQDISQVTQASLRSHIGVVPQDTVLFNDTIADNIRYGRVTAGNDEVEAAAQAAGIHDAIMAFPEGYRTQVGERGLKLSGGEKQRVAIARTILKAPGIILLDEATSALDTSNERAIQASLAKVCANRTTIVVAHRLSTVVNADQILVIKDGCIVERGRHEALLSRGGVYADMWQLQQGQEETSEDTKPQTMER
Myeloid diff MLP: induction of myeloid progenitor differentiation, primary screen, cell-based, flow cytometry, MLPCN library; ER-HoxA9 myeloid progenitors, lysozyme-GFP differentiation; calls only at 10 µM; 360,000 compounds, 1% hits;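 active = normalized GFP-positive differentiation at or above the plate's own cutoff, the solvent-only control mean plus 3 SD; inconclusive = no clear call, values can overlap the other calls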;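 note: cells exposed to compound for four days before flow analysis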
NOD2-RIPK2 inh: NOD2-RIPK2 binding disruptors in cells, primary screen, fluorescence, CHO cells, BLA complementation; Receptor-interacting serine/threonine-protein kinase 2 (Homo sapiens), O43353; CCF4 ratio; inhibition, % at 4.98 µM; 360,000 compounds, 0.38% hits; AID 624267, 2012; in the data active = inhibition above about 21%;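 note: 0% = vehicle only and 100% = reference blocker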
Myeloid diff: inducers of myeloid progenitor differentiation, confirmation, cell-based, GFP/Mac1 flow cytometry, cherry pick 01; 2,300 compounds, 2% hits; ER-HoxA9 myeloid progenitors, GFP/Mac1 double-positive flow; shares compounds with Myeloid diff MLP; calls only;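 active = share of green or green-and-red cells above 9 and 9% in run 1 or 4 and 3% in run 2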
GFP autofluor: compound fluorescence in myeloid differentiation counter-screen | ER-HoxA9 myeloid progenitors, no estrogen, GFP autofluorescence flow cytometry; vehicle wells 0%, positive control 100% | shares compounds with Myeloid diff MLP | fluorescence response, % (concentration not given with the values) | 2,300 compounds, 7.4% hits | AID 651707;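 active = over 5% cells positive for green fluorescent reporter, or over 2% positive for both it and APC stain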;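 note: range taken on the double positive population between DMSO and positive control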
Active calls of the source: *; i = inactive; ? = inconclusive; nt = no result shown; + = active, no number. The list is not random: actives were taken first. Their share in the collection is about 1.7%.

SMILES | TLR4-MyD88 BLA | TLR9-MyD88 block | ABCB6 inh MLPCN | Myeloid diff MLP | NOD2-RIPK2 inh | Myeloid diff | GFP autofluor
COc1ccc([C@H]2C[C@H](n3cc(COC(=O)c4ccccc4)nn3)[C@@H](O)CN2C(=O)C2CCCCC2)cc1 | nt | -6 | 93 | i | -7 | i | 0
COc1ccc(C[C@@H]2CN3C(=NC[C@@H]3C)N2CCNC(=O)c2ccc(C)c(Br)c2)cc1 | -5 | -8 | 94 | + | -5 | i | 0
O=C(c1ccc(Cn2cc(Br)cn2)cc1)N1N=C(C(F)F)CC1(O)C(F)F (centres undefined) | -1 | -7 | 100 | i | -8 | nt | nt
Cn1c(Cn2cnc(Cl)c2Cl)nc2ccccc21 | 6 | -1 | 100 | i | -4 | i | 1
CCO[C@@H]1OC(C(=O)O)=C[C@H](c2ccc3c(c2)OCO3)[C@H]1CCCO | 3 | 5 | ? | i | 1 | nt | nt
O=C(Nc1cccc(C(F)(F)F)c1)C1C2CC3OC(=O)C1C3C2 (centres undefined) | 7 | -4 | 102 | + | -7 | i | 0
Cc1ccc(N2CCC(N3CCN(C)C(CCO)C3)CC2)cc1 (centres undefined) | nt | 1 | 112 | i | 2 | nt | nt
O=C(CSc1nc(C2CC2)nc2ccccc12)N1c2ccccc2Sc2ccc(C(F)(F)F)cc21 | 3 | 1 | 96 | i | 2 | nt | nt
O=[N+]([O-])c1ccc(/C=N/Nc2ccc3ccccc3c2)o1 | -8 | 15 | i | + | 3 | i | 8.1*
O=C(NCCOc1ccccc1)C1CCC(=O)N(CCCN2CCCC2=O)C1 (centres undefined) | nt | 9 | 85 | i | -11 | nt | nt
COc1ccccc1/C=C/C(=O)NCc1cccnc1 | 8 | -3 | 101 | i | -26 | nt | nt
COc1cccc2sc(N3CCN(C(=O)c4ccc([N+](=O)[O-])o4)CC3)nc12 | nt | 13 | 104 | + | -7 | i | 0
O=C(NN=Cc1cc(Br)c(O)c(Br)c1)c1ccccc1NS(=O)(=O)c1cccs1 | nt | -6 | 88 | i | 13 | nt | nt
COc1ccc2nc(C)cc(SCC(=O)NNC(=O)COc3ccc(C)cc3)c2c1 | -5 | 5 | 91 | i | 6 | i | 0
Cn1ccc2c(-c3ccc(C(F)(F)F)cc3)cc3c(c21)C1CCC3O1 (centres undefined) | nt | nt | 94 | i | -4 | nt | nt
CCc1nc2ccc(C(=O)NCCc3ccc(OC)cc3)cc2nc1CC | nt | 1 | 80 | i | -15 | i | 0
Cc1ccc(NS(=O)(=O)c2cccc(C(=O)NNC(=O)c3ccco3)c2)c(C)c1 | nt | 1 | 99 | + | -1 | i | 0
CCO[C@H]1OC(C(=O)O)=C[C@@H](c2ccccc2)[C@@H]1CCCO | nt | 1 | 102 | i | -1 | i | 0
CN(C(=O)COn1nnc2ccc(Cl)cc21)C1CCS(=O)(=O)C1 (centres undefined) | nt | 3 | 95 | i | 7 | nt | nt
COc1cccc(C2=CC(c3ccccc3)n3nnnc3N2)c1 (centres undefined) | 0 | 8 | 98 | i | 4 | nt | nt
Oc1oc(-c2ccco2)nc1C=Nc1ccccc1 | -16 | -4 | 99 | i | -20 | i | 1
O=S(=O)(c1cccc(-c2nnc(SCc3ccc(Cl)cc3)o2)c1)N1CCCCC1 | 1 | -14 | 99 | + | 3 | i | 19*
OC(c1ccccc1)(c1ccccc1)C1CCN(CCCOc2ccc3c(c2)CCCC3)CC1 | nt | nt | 98 | + | 0 | i | 0
CCOc1ccccc1NC(=O)c1ccccc1-c1nc(-c2ccccc2)no1 | 13 | 2 | 99 | + | 4 | i | 0
COc1ccc(-c2cc(NC=O)c3ncc(-c4cccc(C(F)(F)F)c4)n3c2)c(OC)c1 | nt | nt | 112 | + | -6 | i | 0
SMILES | TLR4-MyD88 BLA | TLR9-MyD88 block | ABCB6 inh MLPCN | Myeloid diff MLP | NOD2-RIPK2 inh | Myeloid diff | GFP autofluor
Cc1ccc(C)c(NC(=S)N2CCC(NC(=O)c3ccco3)CC2)c1 | nt | 7 | 93 | i | -6 | nt | nt
C=CCC(=O)NC1CCCc2c1cnn2-c1cc(F)cc(F)c1 (centres undefined) | nt | 3 | 98 | i | -9 | nt | nt
COc1ccc(N2CCN(c3ccc(N4C(=O)COCC4=O)cc3[N+](=O)[O-])CC2)cc1 | -6 | 3 | 86 | i | -6 | i | 0
COc1ccc(NC(C)=O)c(C)c1 | -13 | -5 | 96 | i | -6 | nt | nt
Cc1nn(CCOc2ccccc2)c(=O)n1-c1ccc(F)cc1 | -3 | 6 | 94 | i | -8 | nt | nt
CCCCS(=O)(=O)N1CCN(S(=O)(=O)c2ccc(Cl)s2)CC1 | nt | -8 | 104 | i | 3 | nt | nt
CC(OC(=O)/C=C/c1ccco1)C(=O)NC1CCCCC1 (centres undefined) | nt | 10 | 99 | i | 0 | nt | nt
Cc1cc(C)cc(CC(=O)N2CCC2(C)C(=O)NS(=O)(=O)c2ccccc2)c1 (centres undefined) | nt | nt | 97 | i | 0 | nt | nt
CN(C(=O)c1cccc(NC(=O)Cc2ccc(NC(=O)C3CCN(C(=O)C4CC4)CC3)cc2)c1)C1CCCCC1 | nt | 3 | 102 | i | 1 | i | 0
CC(=O)Nc1ccc(S(=O)(=O)Nc2nc(C)nc3sc(C)c(C)c23)cc1 | nt | 14 | 99 | i | 1 | nt | nt
O=C(NCc1nnc2c(C(F)(F)F)cc(Cl)cn12)c1cccnc1 | nt | -4 | 97 | i | 2 | nt | nt
CCOC(=O)CCNC(=O)N1CCCC(N(C)CCc2ccccc2)C1 (centres undefined) | nt | 0 | 96 | i | 4 | nt | nt
CCCCOc1ccc(OC(=O)Nc2cc(Cl)ccc2OC)cc1 | nt | -15 | 94 | i | 3 | + | 0
CC1CCN(CC(=O)Nc2ccccc2C#N)CC1 | 17 | -3 | 99 | + | -6 | i | 0
N#CCC(=O)Nc1ccc(C(=O)OCC(=O)NCCCc2ccccc2)cc1 | nt | 6 | 101 | i | -8 | nt | nt
